Assay [1] deals with Zika virus NS2B-NS3 protease. The experiment in a line: Primary screen GU AMC qHTS for Zika virus inhibitors (AID 1347154).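 Note: 0% = no-inhibitor control and -100% = no-enzyme control; nearly all actives have a fitted effect of over 70% in size.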 The method, boiled down:
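Unlinked Zika NS2B hydrophilic domain/NS3 protease domain noncovalent complex (25 nM final) in 10 mM Tris-HCl pH 8.0, 0.01% Tween 20, with AMC peptide substrate. Fluorescence (ex 340, em 450 nm) change over 15 min, room temperature; percent inhibition fitted to 4-parameter Hill equation.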
A general note: Quantitative high-throughput screening tests each substance at several concentrations.

Assay [2] is described as follows: Primary qHTS for small molecule stabilizers of the endoplasmic reticulum resident proteome: Secreted ER Calcium Modulated Protein (SERCaMP) assay (AID 1508630). Note: % is set by controls: 0 for no effect and ±100 for the full control effect. The method, boiled down: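 The SH-SY5Y reporter protocol was run at 3 concentrations up to 38.3 uM (primary) or 11 concentrations (follow-up): 16 h compound, 100 nM thapsigargin for 4 h, then extracellular luciferase luminescence.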

A short description of assay [3]: Counterscreen qHTS for small molecule stabilizers of the endoplasmic reticulum resident proteome: GLuc-NoTag assay (AID 1508627).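 Note: 0% = thapsigargin alone and -100% = DMSO vehicle control.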 The essentials: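 Secreted GLuc lacking the SERCaMP modification is measured in SH-SY5Y cells exposed to compound for 19 h and then to thapsigargin (100 nM, 4 h) to deplete ER calcium; hits retested at 11 concentrations, up to 76.6 uM.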

Assay [4] is described as follows: Cell Viability qHTS for small molecule stabilizers of the endoplasmic reticulum resident proteome (AID 1508629).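 Note: compound exposure about 46 h in total before the viability read.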 Note: potency is the fitted concentration of half-maximal effect. Conditions: cell viability counter-screen, 100 nM thapsigargin for final 4 h.
A short description of assay [5]: AP1 Signaling Pathway (AID 357; active = well fitted curve in either direction with a large enough effect, not every such curve was filed as active;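 note: ME-180 reporter cells stimulated with EGF at its EC50 level; % is set by controls: 0 for no effect and ±100 for the full control effect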). Conditions: ME-180 AP-1-bla reporter, EGF-induced, beta-lactamase ratio, 5 h. The essentials:
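Cells are seeded overnight, exposed to compound titrations and an EC50 level of EGF for 5 hours at 37 °C, then loaded with CCF4 dye for 2.5 hours. Beta-lactamase activity under the AP-1 element is read as a blue/green ratio.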

Assay [6] in a line: Stat Signaling Pathway (AID 446; active = well fitted curve in either direction with a large enough effect, not every such curve was filed as active;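 note: ME-180 cervical cancer cells given 40 pM IL-6 alongside compound; SIE-controlled beta-lactamase reporter measured as 460/530 nm FRET emission ratio; % is set by controls: 0 for no effect and ±100 for the full control effect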). The note with it: ME-180 (cervical carcinoma) SIE beta-lactamase reporter, IL-6 stimulated, 5 h. The method, boiled down: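 Overnight-plated ME-180 cells bearing a STAT Inducible Element beta-lactamase reporter; 5 h co-exposure to compound and 40 pM IL-6; values normalized to 300 pM IL-6 and 125 nM JAK inhibitor controls.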
Assay [7] addresses Mitogen-activated protein kinase 10 (Mus musculus) (UniProt Q61831). The experiment in a line: JNK3 AlphaScreen Assay (AID 530; active = well fitted curve in either direction with a large enough effect, not every such curve was filed as active;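 note: kinase came from lysate of stimulated human HepG2 cells; signal reports phosphorylation of biotinylated GST-cJun 1-79 at Ser73 with 10 µM ATP; % is set by controls: 0 for no effect and ±100 for the full control effect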). The method, boiled down:
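Biotinylated GST-cJun(1-79) served as substrate for JNK3 in HepG2 lysates stimulated with IL-1beta and TNF-alpha. ATP was 10 uM final, pH 7.6. Ser73 phosphorylation was quantified by AlphaScreen (680 nm excitation).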
(In Alpha technology, singlet oxygen from a donor bead excites a nearby acceptor bead.)

The nature of assay [8]: qHTS Assay for Identification of Small Molecule Agonists for Thrombopoietin (TPO) Signaling Pathway (AID 917). Note: % is set by controls: 0 for no effect and ±100 for the full control effect. The essentials: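 Stimulation at the TPO EC50 (26 pM final) was used to detect activators. Ba/F3 mouse cells bearing human TPO receptor and a luciferase reporter under the Glycoprotein IIb promoter were exposed to compounds for 24 hrs at 37 C.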
Assay [9] has as its target Pyruvate kinase (Leishmania mexicana) (UniProt Q27686). The experiment in a line: qHTS Validation Assay for Inhibitors of Leishmania Mexicana Pyruvate Kinase (AID 945).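 Note: 0% = DMSO only neutral control wells.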 The method, boiled down:
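Purified LmPYK (E451W mutant, 0.2 nM) was incubated 1 h at room temperature with 0.5 mM PEP and 0.1 mM ADP in 50 mM imidazole pH 7.2, 50 mM KCl, 7 mM MgCl2; ATP formed was read by PKLight luminescence, normalized to DMSO wells.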

For assay [10], the target named is Pyruvate kinase PKM (Homo sapiens) (UniProt P14618). The experiment in a line: qHTS Assay for Activators of Human Muscle Pyruvate Kinase (AID 954; active = well fitted curve in the direction sought with a large enough effect, not every such curve was filed as active;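 note: 0% = uninhibited enzyme and -100% = no enzyme or full thiadiazolimine inhibition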). The essentials: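 Screening used highly purified human pyruvate kinase M2 under submaximal activity, with PEP at its Km and ADP below Km. After an hour at room temperature, ATP was read by luciferase luminescence.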
Pyruvate kinase PKM (Homo sapiens), sequence (P14618 whole entry, looked up): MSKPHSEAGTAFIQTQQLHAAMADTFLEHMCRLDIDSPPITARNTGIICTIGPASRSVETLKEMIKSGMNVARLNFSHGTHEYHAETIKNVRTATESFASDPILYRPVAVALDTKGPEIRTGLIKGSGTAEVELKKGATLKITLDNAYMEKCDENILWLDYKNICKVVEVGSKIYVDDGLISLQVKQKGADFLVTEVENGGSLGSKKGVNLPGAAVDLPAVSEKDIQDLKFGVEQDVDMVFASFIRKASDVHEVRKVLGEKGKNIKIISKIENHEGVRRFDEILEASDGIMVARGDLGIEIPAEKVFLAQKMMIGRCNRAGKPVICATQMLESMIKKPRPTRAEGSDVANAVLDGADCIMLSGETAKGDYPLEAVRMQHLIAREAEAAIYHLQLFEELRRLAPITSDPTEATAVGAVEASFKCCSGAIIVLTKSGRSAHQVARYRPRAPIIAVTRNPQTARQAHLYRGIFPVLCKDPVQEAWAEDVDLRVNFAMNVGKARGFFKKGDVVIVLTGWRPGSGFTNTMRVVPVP

The target of assay [11] is Alpha-galactosidase A (Homo sapiens) (UniProt P06280). The experiment in a line: Counterscreen for Glucocerebrosidase Inhibitors: qHTS Assay for Human alpha-Galactosidase at pH 4.5 (AID 992). Note: 0% is about no effect. The method, boiled down: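 Each compound is preincubated briefly with 2 nM enzyme before substrate addition (80 uM); plates then sit 20 min at ambient temperature, are quenched with 1M NaOH/1M glycine, and read fluorometrically.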
Alpha-galactosidase A (Homo sapiens), sequence (P06280 whole entry, looked up): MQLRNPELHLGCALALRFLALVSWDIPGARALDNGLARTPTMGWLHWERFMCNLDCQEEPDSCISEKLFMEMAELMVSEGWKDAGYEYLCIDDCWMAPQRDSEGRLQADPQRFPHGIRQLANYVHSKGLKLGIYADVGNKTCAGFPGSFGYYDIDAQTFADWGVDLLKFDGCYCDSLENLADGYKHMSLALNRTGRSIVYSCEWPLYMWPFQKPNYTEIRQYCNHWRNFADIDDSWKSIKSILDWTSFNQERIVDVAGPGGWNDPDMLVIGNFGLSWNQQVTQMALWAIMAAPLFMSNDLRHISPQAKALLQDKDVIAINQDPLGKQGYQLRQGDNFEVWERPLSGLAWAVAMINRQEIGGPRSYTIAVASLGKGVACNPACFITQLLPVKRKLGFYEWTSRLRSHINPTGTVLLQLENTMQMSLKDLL

Assay [12] has as its target alpha-glucosidase (Oryza sativa, rice) (UniProt Q653V4). The experiment in a line: Counterscreen for Glucocerebrosidase Inhibitors: qHTS Assay for Rice alpha-Glucosidase at pH 5.0 (AID 997).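 Note: 0% = full activity with enzyme and -100% = basal without enzyme.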 The method, boiled down:
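Endpoint fluorogenic assay at pH 5.0: compounds (0.7 nM to 77 uM) titrated against 4 nM rice enzyme and 400 uM 4-MU-alpha-glucoside for 20 min at room temperature; NaOH/glycine stop, read ex 365/em 440 nm, Hill-fitted AC50.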
On the technique in general: Counterscreens check selectivity or assay interference.

Assay [13] has as its target DNA dC->dU-editing enzyme APOBEC-3G (Homo sapiens) (UniProt Q9HC16). The experiment in a line: qHTS for inhibitors of Vif-A3G interactions: Validation (AID 588379). Note: 0% is about no effect. The method, boiled down:
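Yellow fluorescence (Ex 488, Em 500-530) of Vif-coexpressing HeLa A3G-eYFP cells, scanned by Acumen cytometer, reports blocked A3G degradation. Cells plated at 700/well overnight at 37 deg C before compound addition, then a further overnight compound incubation at 37 deg C.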

A short description of assay [14]: NCATS anti-infectives library activity on HEK293 viability as a counter-qHTS vs the C. elegans viability qHTS (AID 1745854). The method, boiled down:
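Compound titrations (final up to 41.7 uM) were incubated with HEK293 cells for 24 hr at 37C under 5% CO2. Viable cells were quantified with CellTiter-Glo after 10 min at ambient temperature.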

In assay [15] the target is Cytochrome P450 1A2 (Homo sapiens) (UniProt P05177). The experiment in a line: p450-cyp1a2 (AID 410; calls by dose curve; note: potency is the fitted concentration of half-maximal effect). The method, boiled down: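 Read-out is luminescence from luciferin produced by CYP1A2 demethylation of Luciferin-ME (100uM, at Km). Detection reagent stopped the 60 min NADPH-dependent reaction; signals were normalized to 57 uM furafylline.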
Cytochrome P450 1A2 (Homo sapiens), sequence (P05177 whole entry, looked up): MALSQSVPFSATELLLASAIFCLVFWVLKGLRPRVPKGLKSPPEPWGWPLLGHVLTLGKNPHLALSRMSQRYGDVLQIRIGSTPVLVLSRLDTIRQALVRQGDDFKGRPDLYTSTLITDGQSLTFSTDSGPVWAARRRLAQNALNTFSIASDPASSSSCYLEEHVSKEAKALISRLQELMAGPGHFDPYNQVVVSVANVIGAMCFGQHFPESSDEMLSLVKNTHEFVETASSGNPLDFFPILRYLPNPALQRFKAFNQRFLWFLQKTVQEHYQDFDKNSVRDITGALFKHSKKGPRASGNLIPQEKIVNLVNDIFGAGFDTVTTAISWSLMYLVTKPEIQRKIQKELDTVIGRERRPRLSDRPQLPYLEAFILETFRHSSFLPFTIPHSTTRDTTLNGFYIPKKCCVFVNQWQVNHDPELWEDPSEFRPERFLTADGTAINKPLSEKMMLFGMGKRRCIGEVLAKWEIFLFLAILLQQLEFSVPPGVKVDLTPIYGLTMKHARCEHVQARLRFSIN
Assay [16] has as its target Glucocorticoid receptor (Homo sapiens) (UniProt P04150). The experiment in a line: GR-GFP Redistribution (AID 450;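 active = compounds whose dose series gives a full or clear partial fitted curve of increased nuclear translocation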; note: potency is the fitted concentration of half-maximal effect). Conditions: U2OS GR-GFP nuclear translocation, laser cytometry, 2 h.
Assay [17] has the same target. The experiment in a line: GR-EFC Redistribution (AID 451; calls by dose curve; note: potency is the fitted concentration of half-maximal effect). The note with it: CHO-K1 GR-EFC translocation, beta-gal luminescence, 2 h. The method, boiled down:
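CHO-K1 cells stably expressing nuclear-localized β-gal enzyme acceptor and GR fused C-terminally to the enzyme donor fragment; ligand-driven nuclear translocation restores β-gal by complementation. Compounds titrated up to 46 uM final, 2 h at 37 °C; luminescence read.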

For assay [18], the target named is Cytochrome P450 2C9 (Homo sapiens) (UniProt P11712). The experiment in a line: qHTS Assay for Inhibitors and Substrates of Cytochrome P450 2C9 (AID 883). Note: potency is the fitted concentration of half-maximal effect; nearly all actives have a fitted effect of over 60% in size. The essentials:
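Human CYP2C9 (10nM) hydroxylated Luciferin-H (100uM, at its KM) to luciferin in 25mM KPO4. Compound was preincubated 10 min at 37C, then NADPH regeneration started a 60 min reaction at 37C. Luminescence was read after detection reagent, normalized to 57uM sulphaphenazole.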

The target in assay [19] is Cytochrome P450 2C19 (Homo sapiens) (UniProt P33261). The experiment in a line: qHTS Assay for Inhibitors and Substrates of Cytochrome P450 2C19 (AID 899). Note: potency is the fitted concentration of half-maximal effect; nearly all actives have a fitted effect of over 60% in size. The essentials:
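Human CYP2C19 (5nM) with Luciferin-H EGE at 10uM (its KM) in 50mM KPO4 was preincubated with compound for 10 min at 37C. NADPH regeneration started a 60 min 37C reaction. Luciferin was read by luminescence, normalized to 57uM ketoconazole.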

Assay [20] deals with Ubiquitin carboxyl-terminal hydrolase 1 (Homo sapiens) (UniProt O94782). The experiment in a line: Inhibitors of USP1/UAF1: Pilot qHTS (AID 504865).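 Note: rhodamine fluorescence freed from ubiquitin-rhodamine substrate followed over time; top concentration of the series differs between compounds; % is set by controls: 0 for no effect and ±100 for the full control effect; nearly all actives have a fitted effect of over 35% in size.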 The method, boiled down:
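USP1/UAF1 complex at 1 nM preincubated 15 min at room temperature with compound, then Ub-Rho substrate added at 150 nM final. Fluorescence (480/540 nm) read kinetically in 50 mM HEPES pH 7.8, 0.5 mM EDTA, 1 mM TCEP, 0.1 mg/ml BSA, 0.01% Tween-20.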

The structures appear in SMILES notation. Values without a mark were called inactive. Inconclusive results are not listed. Active and inactive are the calls of the source. Unless noted, calls come from the whole dose curve; as a rule, active = well fitted curve in the direction sought with a large enough effect; inconclusive = small, poorly fitted or top-dose-only effect, or another doubt; inactive = no such curve, though single readings can be large; an effect the other way counts as inactive or inconclusive. A value given as a limit tells only on which side of the number the result lay.

DNA dC->dU-editing enzyme APOBEC-3G (Homo sapiens), sequence (Q9HC16 whole entry, looked up): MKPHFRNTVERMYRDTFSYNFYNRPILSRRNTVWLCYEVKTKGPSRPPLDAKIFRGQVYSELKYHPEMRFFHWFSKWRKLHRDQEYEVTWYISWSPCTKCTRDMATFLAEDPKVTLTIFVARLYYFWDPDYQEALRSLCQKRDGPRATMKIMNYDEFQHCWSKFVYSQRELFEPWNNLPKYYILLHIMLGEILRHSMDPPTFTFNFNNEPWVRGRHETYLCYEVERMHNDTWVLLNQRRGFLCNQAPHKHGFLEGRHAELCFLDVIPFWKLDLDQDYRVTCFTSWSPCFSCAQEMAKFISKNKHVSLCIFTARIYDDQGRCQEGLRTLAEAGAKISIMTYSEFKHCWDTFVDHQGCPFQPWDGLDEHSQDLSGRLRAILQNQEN
Glucocorticoid receptor (Homo sapiens), sequence (P04150 whole entry, looked up): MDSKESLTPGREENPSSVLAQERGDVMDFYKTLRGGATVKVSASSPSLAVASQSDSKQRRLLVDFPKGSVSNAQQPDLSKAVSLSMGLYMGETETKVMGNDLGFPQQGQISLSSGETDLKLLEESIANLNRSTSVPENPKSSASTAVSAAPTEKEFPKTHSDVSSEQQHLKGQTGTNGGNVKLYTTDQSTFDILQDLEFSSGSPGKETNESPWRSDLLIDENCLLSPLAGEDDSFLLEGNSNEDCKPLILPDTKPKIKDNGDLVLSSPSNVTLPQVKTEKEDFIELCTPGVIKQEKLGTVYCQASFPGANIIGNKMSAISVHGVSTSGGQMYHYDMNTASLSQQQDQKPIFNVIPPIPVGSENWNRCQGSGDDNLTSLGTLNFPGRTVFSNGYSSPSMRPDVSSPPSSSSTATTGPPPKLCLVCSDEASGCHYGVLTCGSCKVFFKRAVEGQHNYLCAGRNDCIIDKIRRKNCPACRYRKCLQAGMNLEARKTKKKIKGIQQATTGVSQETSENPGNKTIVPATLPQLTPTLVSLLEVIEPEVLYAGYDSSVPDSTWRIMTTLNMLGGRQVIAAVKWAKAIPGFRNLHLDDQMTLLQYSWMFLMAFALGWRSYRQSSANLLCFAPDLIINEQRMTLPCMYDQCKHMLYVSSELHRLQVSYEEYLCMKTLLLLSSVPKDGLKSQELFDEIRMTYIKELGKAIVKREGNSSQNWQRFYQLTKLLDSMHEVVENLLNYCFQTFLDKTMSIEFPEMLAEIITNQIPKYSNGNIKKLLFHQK
Cytochrome P450 2C9 (Homo sapiens), sequence (P11712 whole entry, looked up): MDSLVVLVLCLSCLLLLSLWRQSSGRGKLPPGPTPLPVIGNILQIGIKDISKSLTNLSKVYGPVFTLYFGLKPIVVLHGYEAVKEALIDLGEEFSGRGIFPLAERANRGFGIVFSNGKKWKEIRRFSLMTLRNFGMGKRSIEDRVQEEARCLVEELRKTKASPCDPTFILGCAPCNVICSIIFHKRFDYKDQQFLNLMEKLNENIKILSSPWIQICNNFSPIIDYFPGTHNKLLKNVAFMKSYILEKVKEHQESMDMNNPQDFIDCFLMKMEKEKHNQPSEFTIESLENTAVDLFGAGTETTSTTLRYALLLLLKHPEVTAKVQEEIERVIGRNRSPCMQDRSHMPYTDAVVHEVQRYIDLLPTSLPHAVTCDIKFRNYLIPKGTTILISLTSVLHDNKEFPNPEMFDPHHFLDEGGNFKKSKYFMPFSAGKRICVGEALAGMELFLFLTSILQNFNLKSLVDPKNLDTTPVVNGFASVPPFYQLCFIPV
Ubiquitin carboxyl-terminal hydrolase 1 (Homo sapiens), sequence (O94782 whole entry, looked up): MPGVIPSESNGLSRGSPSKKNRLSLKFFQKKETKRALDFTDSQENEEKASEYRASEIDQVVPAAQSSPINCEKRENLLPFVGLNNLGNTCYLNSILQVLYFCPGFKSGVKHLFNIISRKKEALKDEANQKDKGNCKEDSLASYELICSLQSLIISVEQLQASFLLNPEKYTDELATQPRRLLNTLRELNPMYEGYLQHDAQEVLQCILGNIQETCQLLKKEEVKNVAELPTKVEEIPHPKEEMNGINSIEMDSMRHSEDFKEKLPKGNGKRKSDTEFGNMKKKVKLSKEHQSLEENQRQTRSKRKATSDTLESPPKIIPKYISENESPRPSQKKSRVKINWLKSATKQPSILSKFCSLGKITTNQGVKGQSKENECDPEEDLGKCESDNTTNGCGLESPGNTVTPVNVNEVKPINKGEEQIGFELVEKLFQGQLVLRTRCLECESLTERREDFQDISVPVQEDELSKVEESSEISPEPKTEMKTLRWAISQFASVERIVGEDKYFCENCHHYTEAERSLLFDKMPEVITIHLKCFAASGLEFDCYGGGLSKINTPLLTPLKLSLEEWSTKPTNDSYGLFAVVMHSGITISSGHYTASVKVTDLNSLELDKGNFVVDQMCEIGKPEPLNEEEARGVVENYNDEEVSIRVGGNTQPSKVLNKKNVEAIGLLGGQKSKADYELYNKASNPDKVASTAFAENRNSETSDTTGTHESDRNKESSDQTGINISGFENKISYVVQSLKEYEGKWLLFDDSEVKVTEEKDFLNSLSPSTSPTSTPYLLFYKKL
Pyruvate kinase (Leishmania mexicana), sequence (Q27686 2-499 E452W): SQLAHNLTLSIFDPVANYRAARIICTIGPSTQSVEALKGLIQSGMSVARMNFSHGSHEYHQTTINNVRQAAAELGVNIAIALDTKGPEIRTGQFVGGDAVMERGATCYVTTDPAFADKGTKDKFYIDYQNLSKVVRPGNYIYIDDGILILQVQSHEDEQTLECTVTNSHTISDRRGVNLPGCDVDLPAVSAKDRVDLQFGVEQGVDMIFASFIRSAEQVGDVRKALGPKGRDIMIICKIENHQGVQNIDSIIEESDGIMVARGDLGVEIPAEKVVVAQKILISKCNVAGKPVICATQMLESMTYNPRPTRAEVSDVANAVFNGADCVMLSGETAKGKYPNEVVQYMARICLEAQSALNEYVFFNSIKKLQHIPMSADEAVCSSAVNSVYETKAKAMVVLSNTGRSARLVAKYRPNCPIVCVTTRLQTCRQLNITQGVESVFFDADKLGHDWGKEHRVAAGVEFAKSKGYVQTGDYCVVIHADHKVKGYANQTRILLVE
Cytochrome P450 2C19 (Homo sapiens), sequence (P33261 whole entry, looked up): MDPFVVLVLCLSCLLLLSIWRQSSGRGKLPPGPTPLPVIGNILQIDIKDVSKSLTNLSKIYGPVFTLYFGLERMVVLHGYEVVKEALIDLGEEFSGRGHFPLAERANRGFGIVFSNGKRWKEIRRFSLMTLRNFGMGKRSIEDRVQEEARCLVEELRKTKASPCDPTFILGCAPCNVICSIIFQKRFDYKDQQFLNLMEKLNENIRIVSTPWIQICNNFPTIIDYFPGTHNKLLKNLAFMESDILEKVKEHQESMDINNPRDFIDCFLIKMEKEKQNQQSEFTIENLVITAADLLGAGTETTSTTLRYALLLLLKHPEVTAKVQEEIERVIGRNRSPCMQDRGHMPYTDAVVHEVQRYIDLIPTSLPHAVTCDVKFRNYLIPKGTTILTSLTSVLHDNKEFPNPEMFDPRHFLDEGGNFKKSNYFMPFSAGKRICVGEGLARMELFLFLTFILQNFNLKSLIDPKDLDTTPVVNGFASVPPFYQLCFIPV

In the case of `O=C(NCCCCCCNC(=O)ON=C1CCCCC1)ON=C1CCCCC1`, the Potency result in [1] and in assay [2] was “inactive” in each case.

Regarding `CN1C/C(=C/c2ccc(B(O)O)cc2)C(=O)/C(=C/c2ccc(B(O)O)cc2)C1`, the Potency entry in assay [1] and in [2] was “inactive” each time.

As for `Clc1ccc2ncnc(NCc3ccc4c(c3)OCO4)c2c1`, the Potency entry in assay [1] and in [2] was “inactive” each time.

Take `N#Cc1cc2c(OCC(O)CN3CCN(C(c4ccccc4)c4ccccc4)CC3)cccc2[nH]1` (stereo not drawn): the Potency result in assay [1] and in assay [3] was “inactive” each time. For the same compound, the max response in [4] was 3.24%.

Consider `COC(=O)c1csc(C(=O)c2c[nH]c3ccccc23)n1`, for which the Potency result in [1] and in assay [2] was “inactive” in each case.

With `COc1ccc(CCN(C)CCC[C@@](C#N)(c2ccc(OC)c(OC)c2)C(C)C)cc1OC`, the figures for the activity change, negative = inhibition in [5] (at 17.2 µM (top of the series)) and in assay [5] (at 38 µM (top of the series)) were 2.2% and 10.5%, respectively. In addition, the figures for the activity, negative = inhibition in [6] (at 17.2 µM (top of the series)) and in assay [6] (at 38 µM (top of the series)) were -16.1% and -6.6%, respectively. For the same compound, the Potency result in assay [7], in assay [8], in assay [9], in [13], in assay [1] and in assay [3] was “inactive” throughout. The outcome in assay [10], in assay [11], in assay [12] and in [14] was inactive.

Turning to `CCCCC(C)(C)[C@H](O)/C=C/[C@H]1[C@H](O)CC(=O)[C@@H]1C/C=C\CCCC(=O)O`, the results for the activity change, negative = inhibition in [1] and in assay [2] were 5.54% [at 6.83 µM] and 8.87% [at 3.88 µM], respectively.

As to `COc1cc(N)c(Cl)cc1C(=O)N[C@H]1CCN(CCCOc2ccc(F)cc2)C[C@@H]1OC`, the Potency is 25.1 µM (active) in assay [15]; over 46 µM in [16]; over 46 µM in assay [17]; 1 µM (active) in assay [18]; 0.794 µM (active) in [19]. The Potency entry in assay [7], in assay [20], in assay [13], in assay [1] and in [3] was “inactive” in each case.

Turning to `CC(C)ON(C(C(=O)NO)C(C)C)S(=O)(=O)c1ccc(-c2ccccc2)cc1` (stereo not drawn), the Potency result in assay [1] and in [3] was “inactive” throughout. In addition, the Potency in assay [4] was 12.6 µM (active).

Turning to `CN(C)C1CCc2[nH]c3ccc(NC(=O)c4ccc(F)cc4)cc3c2C1` (stereo not drawn), the Potency result in assay [1] and in assay [3] was “inactive” throughout. Also, the max response in assay [4] is -26.6%.

These data come from PubChem BioAssay (NCATS).
